High-throughput results as filed in PubChem.
Compounds with a hit are over-represented: about 7.3% of the library has one in this group of screens.
HCMV inh = human cytomegalovirus inhibition; actives 4.5% (n = 410,000); activity change, negative = inhibition, % at 57.5 µM; HFF cells, HCMV-luciferase reporter, 72 h; stronger effect = lower value; in the data active means activity change below about -60%; inconclusive means no clear call, values can overlap the other calls; inactive means above about -39%
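Luciferase read-out from HCMV-luciferase-infected HFFs (MOI 1 PFU/cell) 72 h post infection at 37C; compounds added after 16 h cell attachment; activity normalized between buffer-only basal and Salinomycin (10uM) inhibitor controls.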
HCV inhibitor = HCV inhibition | actives 3.4% (n = 340,000) | Huh7.5.1 HCVcc-Cre infection, luciferase reporter, 44 h | Potency, µM (series often up to 41.8 µM), for the others: at the top dose activity change, negative = inhibition, hits mostly inhibitors; active means well fitted inhibition curve with a large enough effect; inconclusive means small, poorly fitted or top-dose-only effect, or another doubt; inactive means no such curve, though single readings can be large or run the other way; further: potency means the concentration at half of the fitted maximal effect
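Infectious HCVcc-Cre (~0.5 moi) was added to cells just after compound, with cells seeded 4 h earlier at 1,000 per well. Luciferase activity after 44 h culture reported infection; substrate was incubated 15 min at room temperature before reading.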
FMDV antiviral = foot and mouth disease virus antiviral activity | Potency, µM (highest dose often 57.9 µM), without a hit: at the top dose activity change, negative = inhibition, usual class: inhibitors | AID 1159524 | actives 1.2% (n = 410,000) | FMDV antiviral cell-based qHTS; calls by dose curve; tested in HEK293T cells; further: read-out not given here; potency means the concentration at half of the fitted maximal effect; nearly all actives have a fitted effect of over 45% in size
VACV mCherry inh = vaccinia inhibition (mCherry reporter). Vaccinia virus mCherry reporter infection, fluorescence. Potency, µM (titrated, usually from 36.5 µM), for the others: top-dose activity change, negative = inhibition, most hits filed as inhibitors. actives 0.63% (n = 310,000). AID 720579; calls by dose curve; tested in A549 cells; further: potency means the concentration at half of the fitted maximal effect; nearly all actives have a fitted effect of over 35% in size
VACV Venus inh = inhibitors of vaccinia virus (Venus reporter). Vaccinia virus Venus reporter expression, fluorescence. Potency, µM (titrated, usually from 36.5 µM), for the others: at the highest dose activity change, negative = inhibition, usual class: inhibitors. actives 0.46% (n = 330,000). AID 720580; calls by dose curve; tested in A549 cells; further: potency means the concentration at half of the fitted maximal effect; nearly all actives have a fitted effect of over 30% in size
Starred values were filed as active, the others as inactive; i = inactive; u = inconclusive; x = not tested or not shown; + = active, no number; ! = not active in a repeat; [ ] = dose if it differs, or a comment. On the % scale 0 is the no-effect control and ±100 the full control effect.

SMILES	HCMV inh	HCV inhibitor	FMDV antiviral	VACV mCherry inh	VACV Venus inh
CC(=O)Nc1nc(-c2ccc3c(c2)CC(C)N3C(=O)C2CC2)c(C)s1 (centres undefined)	-100.2*	u	0.0%	39.1%	-11.4%
C/C(=N\Nc1ccc(Cl)c(C(=O)O)c1)c1ccc2c(c1)OCO2	-15.7	11.1%	77.0%	0.0%	-12.1%
O=C(c1ccc2c(c1)CCN2S(=O)(=O)c1ccc(Cl)cc1)N1CCN(c2ccccc2F)CC1	-20.8	x	-28.1%	-10.9%	-8.0%
Cc1ccccc1OCc1nc2c3cnn(-c4cccc(F)c4)c3ncn2n1	27.0	x	-17.3%	-12.6%	-11.5%
O=C(NNc1c2ccccc2nc2ccccc12)c1ccccc1O	-21.7	8.91µM*	-16.5%	u	-28.7%
COc1cccc(C2=NC(C)(CC(=O)NCc3ccccc3F)ON2C)c1 (centres undefined)	-10.3	x	x	x	x
COc1ccc(-c2csc3ncnc(N4CCN(S(=O)(=O)c5cccc(Br)c5)CC4)c23)cc1	u	u	-14.8%	i	-11.8%
Cc1ccc(C(=O)Nc2ccc(Cc3ccncc3)cc2)cc1[N+](=O)[O-]	-39.0	u	u	u	-12.6%
O=C(N/N=C/c1cc2c(cc1Br)OCO2)c1ccccn1	-20.4	-7.9%	37.5%	-6.2%	5.3%
Cc1cc2oc(C(=O)Nc3c(C)n(C)n(-c4ccccc4)c3=O)cc(=O)c2cc1C	13.0	x	-12.0%	9.9%	2.6%
Cn1c(/C=C/c2ccc(Cl)cc2)c([N+](=O)[O-])c(=O)n(C)c1=O	-98.2*	u	17.8µM*	x	x
O=C(COC(=O)c1ccccc1O)NCc1ccccc1Cl	-64.7*	u	22.3%	x	x
Cc1nc2ccccc2n1CC(=O)NC1CCCCCC1	-62.4*	u	u	x	x
O=C1C(Nc2ccccc2)=C/C(=N/S(=O)(=O)c2cccs2)c2ccccc21	x	3.98µM*	u	8.91µM*	10µM*
CCC(CO)Nc1nc(CN2CCCCC2)nc2scc(-c3ccccc3)c12 (centres undefined)	-68.9*	u	-17.8%	i	-23.8%
COc1ccc(C2Nc3cccc(O)c3C(=O)N2Cc2ccccc2)cc1COc1ccc(NC(C)=O)cc1 (centres undefined)	-26.7	x	-8.6%	x	x
CCOc1ccc(CCNC(=O)c2sc3nc4n(c(=O)c3c2C)CCCC4)cc1	-12.8	x	-18.8%	4.9%	-9.9%
CC/C(C)=N/NC(=O)c1[nH]c2ccc(C)cc2c1-c1ccccc1	-3.3	0.7%	-14.2%	u	-27.4%
CCCNC(=O)c1ccccc1NC(=O)c1ccc2c(c1)NC(=O)C(C)S2 (centres undefined)	15.2	4.47µM*	-14.2%	x	x
Cc1nnc2nc(N)[nH]n2c1=O	57.1	x	x	x	x
COc1cccc(/C=N/Nc2ccccc2C(=O)O)c1O	-79.8*	16.4%	7.5%	x	x
Cc1ccc(S(=O)(=O)NC(=O)NC2=NC(C)(C)N(c3ccc(Cl)c(Cl)c3)C(N)=N2)cc1	u	x	12.2%	i	-6.0%
COc1ccc(-c2csc3ncnc(N4CCN(c5ccc(OC)cc5)CC4)c23)cc1	15.4	u	u	x	x
C[C@@H]1COc2cc(N3CCCC3)ccc2S(=O)(=O)N1	31.5	x	x	x	x
O=C(Nc1ccc(NC(=O)c2ccc([N+](=O)[O-])o2)cc1Cl)c1ccco1	-73.3*	u	-4.0%	-22.3%	-17.6%
SMILES	HCMV inh	HCV inhibitor	FMDV antiviral	VACV mCherry inh	VACV Venus inh
COc1ccc(C#Cc2c(-c3ccccc3OC)oc3ccccc23)cc1	-10.5	x	x	x	x
CN(c1ccccc1)c1nc(N)c([N+](=O)[O-])c(Nc2ccccc2)n1	-11.2	5.62µM*	-17.8%	x	x
CCOC(=O)C1(CCc2ccccc2)CCN(Cc2ccc(C(=O)OC)cc2)CC1	-10.4	-16.5%	u	x	x
CCn1c2ccccc2c2cc(NC(=O)N3CCOCC3)ccc21	79.3	u	27.4%	x	-12.4%
CC(C)Cn1c(N)c(C(=O)COC(=O)c2ccc3c(c2)OCCO3)c(=O)n(C)c1=O	u	7.08µM*	u	x	x
O=C1C2C3C=CC(C3=C(c3ccccc3)c3ccccc3)C2C(=O)N1Cc1ccccc1 (centres undefined)	-29.5	11.2µM*	u	x	-22.1%
COc1cc(C(=O)N/N=C(\C)Cc2ccccc2)cc(OC)c1OC	-91.5*	u	-8.3%	-26.1%	-26.8%
NC(=O)CNC(=O)C1CCN(S(=O)(=O)c2ccc(-n3cnnn3)cc2)CC1	-39.7	1.0%	7.8%	7.1%	-10.2%
O=C(NCc1ccccc1)c1ccc(N2CCC3(CC2)CC(c2ccc(Cl)cc2)=NO3)c([N+](=O)[O-])c1	u	4.47µM*	u	0.0%	-7.5%
CN(Cc1cnc2nc(N)nc(N)c2n1)c1ccc(C(=O)NC(CCC(=O)O)C(=O)O)c2ccccc12 (centres undefined)	-101.2*	-16.2%	-18.5%	3.16µM*	u
CCN1CCN(C(=S)Nc2ccc3nc(N4CCN(C)CC4)cc(C)c3c2)CC1	u	u	-18.4%	-24.6%	12.6%
CCc1cccc(NC(=O)CCC(=O)N2CCSc3ccccc32)c1	-66.4*!	-23.3%	-27.4%	i	-14.1%
O=C(c1ccc2c3c(cccc13)CC2)C1CCCN(Cc2ccncc2)C1 (centres undefined)	-68.7*	u	u	x	x
O=C(NCCCN1CCOCC1)c1ccc(Cl)c([N+](=O)[O-])c1	45.8	-0.1%	-5.1%	-5.6%[7.34 µM]	-1.0%[7.34 µM]
CCOc1cc(/C=N/NC(N)=O)cc(Br)c1OCC(=O)Nc1cccc2ccccc12	37.2	17.8µM*	u	x	-11.5%
CC(=O)c1cc(-c2ccccc2)n(CC(=O)NC2CCCCCC2)c1C	+	x	8.7%	-23.3%	-14.7%
S=C1SCCCN1Cc1ccc(Cl)cc1	-24.2	x	-18.8%	i	-15.1%
C=CCNC(=O)CSc1nnc(C(CC)N(C)C)n1C1CCCCC1 (centres undefined)	0.0	23.1%	-3.0%	x	x
CN1C(=O)[C@@]2(O[C@H]3[C@H]4C=C[C@@H]([C@H]5C(=O)N(Cc6ccccc6)C(=O)[C@@H]45)N3C3=C2C(=O)CC3)c2ccccc21	96.6	x	x	x	x
Oc1cccc(C(Nc2nccs2)c2ccc3cccnc3c2O)c1 (centres undefined)	-93.4*	u	-9.6%	15.8µM*	u
CCC1CCc2c(sc(NC(=O)c3ccco3)c2C(N)=O)C1 (centres undefined)	80.1	3.98µM*	36.0%	x	x
CC(=O)OC[C@@H]1CN(Cc2ccccc2)C[C@H](n2cnc3c(NC4CCCC4)ncnc32)O1	-33.0	x	3.3%	i	-18.8%
COc1ccc(CCn2c(=N)c(C(=O)NCC3CCCO3)cc3c(=O)n4cccc(C)c4nc32)cc1 (centres undefined)	-108.4*	-23.7%	-10.4%	x	x
